ERp5 block: blocks human ERp5 reductase activity on insulin. actives 0.05% (n = 350,000). Q15084. AID 651711. inhibition, % at 9.99 µM. ERp5 insulin aggregation, absorbance 650 nm, 90 min;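 active = mean replicate inhibition above about 25%, with every replicate also reaching it, limit read from the data, passing the limit was not always enough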
ALR inh: inhibitors of human sulfhydryl oxidase ALR; P55789; purified ALR, DTT oxidation, H2O2 HRP-luminol luminescence; inhibition, % (test concentration not listed); actives 3.8% (n = 290,000); AID 485317;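 active = mean replicate inhibition above about 79%, with every replicate also reaching it, limit read from the data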
NRP1-CendR mod: NRP-1/CendR interaction modulation; O14786; FAM-RPARPAR peptide binding to NRP-1, fluorescence polarization; inhibition, % at 25 µM; actives 0.85% (n = 360,000); AID 602438;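 active = inhibition or corrected inhibition above about 18%, plus a signal ratio from 0.5 to 1.5, limit read from the data, passing the limit was not always enough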
PglD inh: inhibitors of Campylobacter jejuni PglD acetyltransferase | purified PglD enzyme, DTNB colorimetric CoA detection | inhibition, % at 12.5 µM | actives 0.098% (n = 360,000) | AID 602405; in the data active = inhibition above about 16%, passing the limit was not always enough
PDI turbidity: blocks human protein disulfide isomerase activity. AID 588391. PDI insulin aggregation turbidity, A650, 90 min. inhibition, % at 10 µM. P07237. actives 0.052% (n = 350,000);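 active = mean inhibition across replicates of 30% or more, whatever share of single replicates reach that level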
Target sequence (P07237 whole entry, looked up): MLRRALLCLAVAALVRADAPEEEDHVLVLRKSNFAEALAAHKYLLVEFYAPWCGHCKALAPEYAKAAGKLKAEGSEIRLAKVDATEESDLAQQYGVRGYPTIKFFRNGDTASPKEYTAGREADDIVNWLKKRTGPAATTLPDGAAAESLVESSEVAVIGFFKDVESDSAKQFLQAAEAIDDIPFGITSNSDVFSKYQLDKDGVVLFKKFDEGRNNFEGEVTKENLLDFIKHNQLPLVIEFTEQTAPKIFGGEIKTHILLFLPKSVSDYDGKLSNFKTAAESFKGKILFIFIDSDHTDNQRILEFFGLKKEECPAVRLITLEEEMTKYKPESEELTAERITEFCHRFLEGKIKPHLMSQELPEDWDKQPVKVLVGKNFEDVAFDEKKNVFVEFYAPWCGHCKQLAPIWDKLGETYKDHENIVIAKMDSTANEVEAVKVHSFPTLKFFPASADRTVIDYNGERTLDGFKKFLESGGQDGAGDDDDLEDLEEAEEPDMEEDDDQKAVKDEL
ARNT-TACC3 inh: disrupts binding between human ARNT and TACC3. Q9Y6A5. AlphaScreen His-ARNT PAS-B/GST-TACC3 binding, luminescence; TACC3 fragment carries E629A point mutation. inhibition, % at 9.99 µM. actives 0.66% (n = 390,000);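 active = mean inhibition of replicates at least 50% and at least half of replicates each reaching 50%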
A number is an active result; . = inactive; / = no result given. The sample as a whole holds a higher share of hits than the screen did.

SMILES | ERp5 block | ALR inh | NRP1-CendR mod | PglD inh | PDI turbidity | ARNT-TACC3 inh
C=CCOc1ccc(CNc2ccc3[nH]c(=O)[nH]c3c2)cc1OC | . | / | . | / | . | .
O=C(CSc1nnc(CNC(=O)c2ccccc2F)o1)c1ccc(Cl)cc1 | / | 99 | . | . | . | .
CC(C)Nc1c(N)c(=O)oc2ccccc12 | / | 92 | . | . | . | .
Cc1ccc(S(=O)(=O)N(CC(O)CN2CCOCC2)c2cccc([N+](=O)[O-])c2)cc1 (stereo unspecified) | 27 | . | . | . | . | .
O=C1C(C=NCCCn2ccnc2)=C(O)c2ccccc21 | / | . | . | . | . | .
O=C(O)[C@@H]1[C@@H](CO)[C@@H]2Cn3c(ccc(-c4cncnc4)c3=O)[C@@H]2N1C(=O)C1CCC1 | . | / | / | . | / | .
C[C@H](NC(=O)[C@H]1[C@H](CO)[C@H]2Cn3c(cccc3=O)[C@@H]1N2C(=O)C1CC1)c1ccccc1 | . | / | / | . | / | .
N=C1C(c2nc(-c3ccc(Cl)cc3)cs2)=C(O)CN1CCCN1CCOCC1 | / | 98 | . | . | . | .
Cc1c(O)ccc2c(CN3CCN(C/C=C/c4ccccc4)CC3)cc(=O)oc12 | . | / | . | / | 43.5 | .
COc1ccc(-c2csc(N)n2)cc1 | / | / | 31.4 | / | . | .
CCc1ccc(-c2csc3[n+]2CCN3C(C)=O)cc1 | . | 99 | . | . | . | .
O=C1c2cccc(O)c2C(=O)c2c(O)cccc21 | / | . | / | / | / | /
CCOC(=O)N1CCN(C(=O)c2cc(-c3ccc(OCC)cc3)nc3ccccc23)CC1 | / | . | . | . | . | .
Cc1ccc(NC(=O)Cc2nc(-c3c[nH]c(C(=O)N4CCCC4)c3)cs2)c(C)c1 | . | 98 | . | . | . | .
CCN(CC)C(=O)c1cccc(-c2csc(C(NC(C)=O)c3cccc(OC)c3)n2)c1 (stereo unspecified) | . | / | 22.5 | . | . | /
O=C(CCCC(=O)c1ccccc1)Nc1ccc(O)cc1 | . | 88 | . | . | . | .
COc1ccc(-c2nc(CS(=O)CC(=O)N3CCN(C)CC3)c(C)o2)cc1OC (stereo unspecified) | . | 99 | . | . | . | .
CN(C)C(=O)C[C@@H]1C[C@H]2c3cc(NC(=O)NC4CCCCC4)ccc3O[C@H]2[C@@H](CO)O1 | . | / | / | . | / | .
CCCNC(=O)[C@@H]1[C@@H](CO)[C@@H]2Cn3c(ccc(/C=C/c4ccccc4)c3=O)[C@H]1N2C(=O)c1ccncc1 | . | / | / | . | / | .
CSc1cccc(NC(=O)c2ccco2)c1 | . | 98 | 21 | . | . | .
O=C(CCc1ccccc1)N1CCN(c2ccc(F)cc2)CC1 | . | 86 | . | / | . | .
CC1(C)CC(=O)C2=C(C1)Oc1nc3ccccc3cc1C2C(C#N)C#N (stereo unspecified) | / | 80 | . | . | . | .
CC1=CC2=NC(=O)/C(=C/c3coc4ccc(Cl)cc4c3=O)C(=N)N2O1 | . | 97 | . | . | . | .
CCNC(=O)C[C@H]1CC[C@H]2[C@@H](COc3ccc(NC(=O)c4ccccc4Cl)cc3C(=O)N2C)O1 | / | / | / | . | / | .
N#CCSc1nc2cc(C(=O)N3CCCC3)ccc2c(=O)n1Cc1ccccc1 | / | . | . | . | . | .
SMILES | ERp5 block | ALR inh | NRP1-CendR mod | PglD inh | PDI turbidity | ARNT-TACC3 inh
C[C@@H]1CCCCO[C@H](CN(C)Cc2ccncc2)[C@H](C)CN([C@H](C)CO)C(=O)c2cc(NS(=O)(=O)c3ccccc3)ccc2O1 | . | / | / | . | / | .
CCCN1C[C@@H](C)[C@H](OC)CN(C)C(=O)c2cc(NC(=O)c3ccc4c(c3)OCO4)ccc2OC[C@H]1C | / | / | / | . | / | .
CN1CCc2nc(SCC(=O)Nc3ccc(OC(F)(F)F)cc3)c(C#N)c(-c3cccs3)c2C1 | / | 99 | . | / | . | /
Oc1ccc(/C=N/Nc2nc(N3CCCC3)nc(N3CCCC3)n2)cc1O | . | 99 | . | . | . | .
CCOC(=O)c1[nH]c(C)c(C(=O)N2CCCC(Nc3ccc(C)c(C)c3)C2)c1C (stereo unspecified) | . | 99 | . | . | . | .
CCN(CC)C(=O)c1cccc(-c2csc(C(NC(C)=O)c3ccccc3)n2)c1 (stereo unspecified) | . | / | . | / | . | /
C[C@H](CO)N1C[C@H](C)[C@@H](CN(C)Cc2cccnc2)Oc2ncc(C#Cc3cccnc3)cc2C1=O | . | / | / | . | / | .
Cc1ccc(N2C(=O)c3cccc4c([N+](=O)[O-])ccc(c34)C2=O)c2cccnc12 | . | / | . | . | . | .
O=C(Nc1ccccc1O)c1cccc(S(=O)(=O)Nc2ccccc2O)c1 | . | 99 | . | / | . | .
C/C(=N\N1C(=O)c2ccccc2NC1c1ccco1)c1ccccc1O (stereo unspecified) | . | . | . | / | . | .

Bioassay records from PubChem BioAssay.
